Source: PubChem
A selection follows.
aSyn 5UTR act: Activators working through SNCA 5'UTR binding (MLPCN). activity score, % (tested at 7.5 µM), hits read low. 300,000 tested, 7.1% active. alpha-synuclein 5'UTR reporter, activators screen; in the data active = activity score below about -60%
An asterisk follows results filed as active.

SMILES	aSyn 5UTR act
COc1ccc(-c2cn3cc(Cl)ccc3n2)cc1OC	-239*
Cn1cc(Cl)c(-c2nc3ccccc3[nH]2)n1	-149*
CC(C)(C)c1cc[n+](C2=C([O-])c3ccccc3C(=O)/C2=N\S(=O)(=O)c2ccccc2)cc1	84
Cc1cccc(C(=O)O/N=C(\N)c2ccccn2)c1	70
CCSc1nnc(-c2c[nH]c3ccccc23)o1	-104*
Cc1cc(N2CCN(C(=O)c3ccco3)CC2)n2ncc(-c3ccccc3)c2n1	-78*
COc1ccc(-c2nnc(NC(=O)c3ccco3)s2)cc1	-122*
CC(C)(C)c1ccc(C(=O)NCC(=O)OCC(=O)Nc2nc(-c3ccc(F)cc3)cs2)cc1	-175*
O=C(Nc1ccc(Cl)cc1Cl)c1ccc2ncsc2c1	-177*
CCOC(=O)c1cnc(SCC(C)C)nc1N	-104*
O=C(c1ccco1)N1CCN(Cc2c(Cl)cccc2Cl)CC1	-85*
Cc1cc(C)n(-c2nc(-c3ccc(Cl)c(Cl)c3)cs2)n1	-109*
CC(NC(=O)NC(=O)c1ccc(Cl)cc1Cl)C1CC1 (stereo not drawn)	-70*
Cc1ccc(-c2noc(CNc3ccccc3)n2)cc1	-78*
COc1ccc(-c2cn3cccc(C)c3n2)cc1F	-149*
COc1ccccc1NC(=S)N/N=C/c1ccc(O)cc1	-157*
N/C(=N\N=C\c1cccc(O)c1)c1nonc1N	-106*
COC(=O)Nc1nc2c(C)cccc2s1	-92*
Cc1ccc(CN=C(N)Nc2nc(C)cc(C)n2)cc1	117
CCC(C)C(=O)Nc1nc2ccc(OC)cc2s1 (stereo not drawn)	-167*
CC1CCCCN1S(=O)(=O)c1ccc(C(=O)N(CCCN(C)C)c2nc3ccc(Br)cc3s2)cc1 (stereo not drawn)	67
COc1ccc(C(=O)Nc2ccc3c(c2)OCCO3)cc1[N+](=O)[O-]	-94*
Cc1ccc(C(=O)Nc2nc(=O)n(C(=O)c3ccccc3Cl)s2)cc1	-104*
Oc1ccc(/C=N/Nc2nccnc2Cl)cc1	-124*
CCCOC(=O)Nc1nc2ccccc2o1	-99*
SMILES	aSyn 5UTR act
O=C(NC(=S)Nc1ccc(Br)cn1)c1cccs1	-172*
CCc1ccc(CN(C(=O)c2cc3ccccc3oc2=O)C2CCS(=O)(=O)C2)cc1 (stereo not drawn)	-144*
COc1ccc2nc(NC(=O)CSc3nc(SC)ns3)sc2c1	-110*
COC(=O)CCC(=O)c1oc2ccc(Br)cc2c1N	-83*
N=C(N)SCc1nc2ccccc2c(=O)n1-c1ccccc1	-95*
CCc1ccc(N=c2c([N+](=O)[O-])nn(-c3ccccc3)n2O)cc1	-88*
CCOc1ccc(/C=C/C(=O)Nc2cccc(C(C)=O)c2)cc1	-151*
C/C(=N\OC(=O)c1ccc(F)cc1)c1sc(-c2ccc(Cl)cc2)nc1C	-211*
C=CCSc1n[nH]c(-c2ccc(OCCCC)cc2)n1	-89*
CC(=O)/C=C(\C)Nc1ccc(-c2cnc(-c3ccccc3)o2)cc1	-95*
COc1ccc(Cl)cc1NC(=O)c1cnc2sccn2c1=O	-106*
CCOC(=O)C1CCCN(C(=O)c2cc3cc4ccc(OC)cc4nc3o2)C1 (stereo not drawn)	-101*
COc1ccc2cc(C(N)=O)c(=Nc3ccccc3)oc2c1	-90*
O=C(/C(=C\c1ccccc1)c1nc2ccccc2[nH]1)c1ccc(Cl)cc1	-228*
CC(=O)Oc1ccc(C(=O)Nc2nnc(C)s2)cc1	-63*
Cc1cccc2sc(NNC(=O)c3cc(=O)c4ccccc4o3)nc12	-62*
N=c1n(N)c2ccccc2n1CC(=O)c1ccc(Br)cc1	-109*
Fc1ccc(-c2csc(N3CCSCC3)n2)cc1	-63*
O=C(Nc1ccc(F)cc1)Nc1cc(OCC(F)(F)F)cc(OCC(F)(F)F)c1	86
O=C(Nc1ccccc1)c1ccc(C(=O)Nc2ccccc2)nc1	-182*
Clc1ccc(OCCSc2ncccn2)cc1	-160*
CCn1c(=N)n(CC(=O)c2ccc(Cl)c(Cl)c2)c2ccccc21	-186*
N#C/C(=C\c1ccco1)c1nc2ccccc2s1	-309*
COc1ccc2nc(SCC(C)=O)c(C#N)cc2c1	-70*
O=C(Nc1ccccc1F)c1ccc(CSc2ccccc2)o1	-70*
SMILES	aSyn 5UTR act
Cc1ccc(C(=O)/C=C\Nc2ccc(C)c(C)c2)cc1	-195*
Cc1cccc(NC(=O)c2cccs2)n1	-116*
Cc1c(/C(O)=C2\C(=O)C(=O)N(CCN(C)C)C2c2ccco2)cnn1-c1ccccc1 (stereo not drawn)	-78*
CC1CCN(C(=O)COC(=O)c2ccccc2NC(=O)c2ccco2)CC1	-73*
COC(=O)/C=C1\C(=O)N(c2nc3ccccc3s2)C(=S)N1c1ccc(F)cc1	-175*
O=C1/C(=C\Nc2ccc(Cl)cc2)CCN1c1ncccn1	-158*
CC(=O)Nc1ccc(NC(=O)Nc2ccccc2)cc1	-70*
O=C(NCc1cccs1)c1ccc2c(c1)OCCO2	-70*
CCn1nnnc1SCC(=O)Nc1nc2ccccc2s1	-86*
Cc1ccccc1NC(=O)N1CCCC(c2nc(-c3ccc(C(C)C)cc3)no2)C1 (stereo not drawn)	-205*
Cc1cc(C)c(NC(=O)NC(=O)c2cccc(F)c2)c(C)n1	-69*
COc1cccc(OC)c1OCCCOc1cccc2cccnc12	-106*
